Shown are actives, neighbours in structure and some others; about 12% of the full set was active somewhere.
DAT uptake mod = modulates human dopamine transporter uptake under cocaine; B-score at 10 µM; hit rate 1.3% among 110,000; LLC-PK1 hDAT cells, [14C]-dopamine uptake with cocaine IC80; actives deviate in either direction;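 active = Z score or B-score, a plate-position-corrected score, falls beyond the plate's 99.7% confidence bounds, in either direction; inactive = both scores lie inside the 99.7% bounds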;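 note: scored against the spread of the other compound wells on the same plate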
Cav32 inh = blocks human Cav3.2 T-type calcium channel | hit rate 4% among 100,000 | Cav3.2-expressing cells, Fluo-4 calcium fluorescence FDSS; hits give low values | B-score at 10 µM | AID 449739;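 active = single-dose well whose peak fluorescence ratio is a statistical outlier from its plate by either plate-standardised score or position-corrected B-score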
PostGolgi yeast = growth inhibition of a yeast mutant, post-Golgi transport screen | post-Golgi transport phenotypic cell assay | inhibition, % at 10 µM | hit rate 0.9% among 98,000 | AID 739;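 note: yeast cells grown in 1536-well plates; yeast grown about 18 h at 30C before absorbance read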
PostGolgi ctrl = inhibits growth of the yeast control strain. efflux-deficient yeast background strain, growth absorbance A615, 16 h. inhibition, % at 10 µM. hit rate 5% among 98,000. AID 738
D1 mod = allosterically modulates the human D1 dopamine receptor. P21728. HEK293 D1, CRE-luciferase, dopamine EC30 potentiation; actives deviate in either direction. B-score at 10 µM. hit rate 5.9% among 58,000. AID 641;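 active = luminescence count or its row- and column-corrected plate score outside the 99.7% band of the plate's sample wells, on either side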
PLAP act = activators of human placental alkaline phosphatase; P05187; purified PLAP enzyme, luminescent substrate read-out; hits give high values; activation fold at 20 µM; hit rate 1.2% among 96,000; in the data active = activation fold above about 2
Target sequence (P05187 whole entry, looked up): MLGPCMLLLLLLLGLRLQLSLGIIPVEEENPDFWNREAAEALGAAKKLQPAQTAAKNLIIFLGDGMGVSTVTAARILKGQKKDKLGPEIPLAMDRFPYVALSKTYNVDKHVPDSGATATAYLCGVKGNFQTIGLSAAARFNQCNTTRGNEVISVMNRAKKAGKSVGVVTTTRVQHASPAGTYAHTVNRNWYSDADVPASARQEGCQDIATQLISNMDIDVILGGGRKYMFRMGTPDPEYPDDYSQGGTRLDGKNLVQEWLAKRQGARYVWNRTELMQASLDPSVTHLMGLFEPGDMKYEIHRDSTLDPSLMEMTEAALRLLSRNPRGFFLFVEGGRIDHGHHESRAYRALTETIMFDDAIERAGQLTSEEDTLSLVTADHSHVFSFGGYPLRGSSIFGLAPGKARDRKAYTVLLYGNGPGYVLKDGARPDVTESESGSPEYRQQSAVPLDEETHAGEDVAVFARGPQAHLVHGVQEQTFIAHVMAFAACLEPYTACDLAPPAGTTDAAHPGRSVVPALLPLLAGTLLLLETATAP
An asterisk follows results filed as active. Cut-off read from the data, not from the text of the source, unless noted: active = inhibition above about 30%; inactive = the rest.

For CCc1ccc(/C=C/C(=O)C2C(=O)c3ccccc3C2=O)cc1 the results were DAT uptake mod 0.21, Cav32 inh -3.8*, PostGolgi yeast 0, PostGolgi ctrl -9 and PLAP act 1.4.
O=C(OCc1cnc(Cl)s1)c1ccccc1Cl was read as DAT uptake mod -0.73, Cav32 inh -1.1, PostGolgi yeast -4, PostGolgi ctrl 10 and PLAP act 0.7.
`O=C1CCCC2=C1C(c1ccsc1)CC(=O)N2c1nnc(SCc2ccccc2)s1` (stereo not drawn) gave DAT uptake mod 0.099, Cav32 inh -5.5*, PostGolgi yeast 4, PostGolgi ctrl 37* and PLAP act 1.3.
`COc1ccc(C(=O)NC(=S)N(Cc2ccccc2)Cc2ccccc2)cc1` gave DAT uptake mod -0.033, Cav32 inh -2.7, PostGolgi yeast -10, PostGolgi ctrl 17 and PLAP act 1.1.
`C(=C\c1ccccc1)/CN1CCN(c2ncnc3c2oc2ccccc23)CC1` gave DAT uptake mod -1.4, Cav32 inh -2, PostGolgi yeast 21, PostGolgi ctrl 31*, D1 mod -1.6 and PLAP act 1.5.
`Cc1cc2oc(=O)cc(CN3CCCCC3C)c2c(C)c1Cl` (stereo not drawn) gave DAT uptake mod -0.059, Cav32 inh 0.23, PostGolgi yeast 15, PostGolgi ctrl 15, D1 mod 0.11 and PLAP act 1.
`COc1cccc(NC(=O)CSc2nc3ccccc3cc2Cc2ccccc2)c1` gave DAT uptake mod 0.55, Cav32 inh -4*, PostGolgi yeast 17, PostGolgi ctrl 18 and PLAP act 1.
C[C@H](c1ccccc1)n1nnc(COCc2ccccc2)c1C#CCOCc1ccccc1 was read as DAT uptake mod 0.61 and Cav32 inh -1.6.
`Cc1cccc(NC(=O)c2cnc3ccccn3c2=O)c1` gave DAT uptake mod -0.12, Cav32 inh -0.043, PostGolgi yeast 4, PostGolgi ctrl 8, D1 mod -4.3* and PLAP act 1.1.
Screening COCCOC(=O)C1=C(C)NC(=O)NC1c1cn(-c2ccccc2)nc1-c1cccs1 (stereo not drawn) returned DAT uptake mod 1.1, Cav32 inh -1, PostGolgi yeast -10, PostGolgi ctrl -6 and PLAP act 1.4.
O=C(C1CCCN1S(=O)(=O)c1cccc2cccnc12)N1CCn2c1nc1ccccc12 (stereo not drawn) was read as DAT uptake mod 1.8, Cav32 inh 0.92, PostGolgi yeast 18, PostGolgi ctrl 24, D1 mod -0.062 and PLAP act 1.4.
c1ccc(-c2ccccc2-n2cnnn2)cc1 was read as DAT uptake mod -0.27, Cav32 inh -0.24, D1 mod 0.5 and PLAP act 1.1.
O=C1N[C@@H](Cc2ccccc2)C(=O)N2[C@H]1C[C@]1(Br)c3ccccc3N(S(=O)(=O)c3ccc(F)cc3)[C@H]21 was read as DAT uptake mod 0.48 and Cav32 inh -2.5.
For Cc1cc(C(=O)CSc2nc3ccccc3o2)c(C)n1C1CC1 the results were DAT uptake mod -0.99, Cav32 inh -2.8, PostGolgi yeast 3, PostGolgi ctrl 23, D1 mod -0.69 and PLAP act 0.9.
O=C(/C=C/c1cccnc1)c1ccc(NC(=O)c2cccc(Br)c2)cc1 was read as DAT uptake mod 0.85, Cav32 inh 2.1, PostGolgi yeast -5, PostGolgi ctrl 40* and PLAP act 1.
CC(C)Cn1c(=O)c2c(nc3n2CCCN3CCc2ccccc2)n(C)c1=O was read as DAT uptake mod 0.88, Cav32 inh 0.75, PostGolgi yeast -6, PostGolgi ctrl 9, D1 mod 2.1 and PLAP act 1.5.
Screening CCCN(CCC)c1nc2ccccc2nc1C(C#N)C(=O)OC(C)COC (stereo not drawn) returned DAT uptake mod -0.15, Cav32 inh -7.7*, PostGolgi yeast 3 and PostGolgi ctrl 18.
For Cc1nc2sc(C(c3ccccc3)N3CCN(C)CC3)c(O)n2n1 (stereo not drawn) the results were DAT uptake mod -0.29, Cav32 inh -0.056 and D1 mod 0.014.
`COc1cc(OC)cc(C(=O)OCn2nnc3ccccc3c2=O)c1` gave DAT uptake mod -0.9, Cav32 inh 1.1, PostGolgi yeast -1, PostGolgi ctrl 8 and PLAP act 0.9.
For O=C(c1ccc2c(=O)n(Cc3ccco3)c(=S)[nH]c2c1)N1CCN(Cc2ccccc2)CC1 the results were DAT uptake mod -0.037, Cav32 inh -6.6*, PostGolgi yeast -4, PostGolgi ctrl -3 and PLAP act 1.
For Cc1ccc(OCCCn2c(CO)nc3ccccc32)cc1 the results were DAT uptake mod 0.71, Cav32 inh -1.2, PostGolgi yeast 37*, PostGolgi ctrl 7, D1 mod -1.3 and PLAP act 1.6.
